Measurements taken from the supplement of paper PMC10849652.
Targets with a hit are over-represented here; the source holds about 7,900 in all. About 0.6% of all pairs of compound and target were hits.

Columns and labels:
Experiment in all cases: log2 fold change, soluble protein after heating vs DMSO (PISA); higher = thermal stabilisation; K562 cells, 10 uM, 30 min; active = over 0.2 and 3.5 SD of the protein, either way, in both replicates (recomputed)
[1] = compound: C1=CC=C(C=C1)[C@H](COC2=CC3=C(C=C2)NC(=O)N3)NC(=O)C4=CC=CN(C4=O)CC5=CC(=C(C=C5)F)F
Method in brief: (§1)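 Soluble protein was quantified by TMTpro 16plex LC-MS/MS after channel sums were equalised. It was obtained as the supernatant after 21,000xg for 90 min from pooled aliquots of K562 cells (2×10^6 cells/mL, 10 μM compound, 30 min) heated for 3 min across 48°C-58°C and extracted in PBS with 0.5% NP-40 at 4°C. Thermal stability values are relative to control samples and come from duplicates. They are given as log2 fold changes.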

[2] = compound: CC1=C(SC2=C1C(=N[C@H](C3=NN=C(N32)C)CC(=O)N)C4=CC=C(C=C4)Cl)C
Method in brief: as §1

[3] = compound: CC1=C2C(=CC=C1)N=C(N(C2=O)C3=CC=CC=C3C)CN4C=NC5=C(N=CN=C54)N
Method in brief: as §1

[4] = compound: Cc1sc2c(c1C)C(c1ccc(Cl)cc1)=N[C@@H](CC(=O)OC(C)(C)C)c1nnc(C)n1-2
Method in brief: as §1

[5] = compound: c1ccc([C@@H]2C[C@H]2NC2CCNCC2)cc1
Method in brief: as §1

Measured: log2 fold change

FKBP7 (UniProt Q9Y680)
Sequence of UniProt Q9Y680 (Q9Y680 whole entry, looked up): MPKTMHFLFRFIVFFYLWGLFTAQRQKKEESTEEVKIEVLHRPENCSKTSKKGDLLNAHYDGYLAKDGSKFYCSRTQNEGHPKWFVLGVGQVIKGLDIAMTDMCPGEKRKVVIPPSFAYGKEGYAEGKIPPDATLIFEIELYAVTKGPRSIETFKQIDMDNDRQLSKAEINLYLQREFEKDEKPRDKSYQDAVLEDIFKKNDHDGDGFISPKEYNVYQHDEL
inactive: [1] -0.027 | [2] 0.005 | [3] 0.091 | [4] 0.009 | [5] 0.102

GSTT1 (UniProt P30711)
Sequence of UniProt P30711 (P30711 whole entry, looked up): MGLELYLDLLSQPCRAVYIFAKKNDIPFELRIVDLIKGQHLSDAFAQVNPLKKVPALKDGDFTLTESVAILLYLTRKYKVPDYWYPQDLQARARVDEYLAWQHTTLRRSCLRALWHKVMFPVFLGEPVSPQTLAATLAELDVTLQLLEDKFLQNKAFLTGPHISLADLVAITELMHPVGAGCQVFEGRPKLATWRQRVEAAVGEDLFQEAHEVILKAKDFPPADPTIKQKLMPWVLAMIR
inactive: [1] 0.032 | [2] 0.121 | [3] 0.165 | [4] -0.146 | [5] 0.026

GLUD1 (UniProt P00367)
inactive: [1] 0.046 | [2] 0.065 | [3] -0.004 | [4] 0.071 | [5] -0.03

FKBP4 (UniProt Q02790)
inactive: [1] -0.032 | [2] 0.042 | [3] 0.037 | [4] 0.004 | [5] -0.029

FRA10AC1 isoform 3 (UniProt Q70Z53)
Sequence of UniProt Q70Z53 (Q70Z53 whole entry, looked up): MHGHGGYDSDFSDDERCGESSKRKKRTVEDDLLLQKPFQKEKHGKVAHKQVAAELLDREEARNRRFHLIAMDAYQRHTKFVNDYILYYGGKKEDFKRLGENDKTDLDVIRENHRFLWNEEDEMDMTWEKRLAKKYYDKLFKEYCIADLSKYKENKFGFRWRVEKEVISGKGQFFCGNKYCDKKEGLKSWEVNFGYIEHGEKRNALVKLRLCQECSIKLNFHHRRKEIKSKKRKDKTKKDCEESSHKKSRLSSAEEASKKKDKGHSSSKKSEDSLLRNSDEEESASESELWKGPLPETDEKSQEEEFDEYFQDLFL
inactive: [1] -0.03 | [2] 0.005 | [3] 0.055 | [4] 0.069 | [5] 0.073

FERMT3 (UniProt Q86UX7)
Sequence of UniProt Q86UX7 (Q86UX7 whole entry, looked up): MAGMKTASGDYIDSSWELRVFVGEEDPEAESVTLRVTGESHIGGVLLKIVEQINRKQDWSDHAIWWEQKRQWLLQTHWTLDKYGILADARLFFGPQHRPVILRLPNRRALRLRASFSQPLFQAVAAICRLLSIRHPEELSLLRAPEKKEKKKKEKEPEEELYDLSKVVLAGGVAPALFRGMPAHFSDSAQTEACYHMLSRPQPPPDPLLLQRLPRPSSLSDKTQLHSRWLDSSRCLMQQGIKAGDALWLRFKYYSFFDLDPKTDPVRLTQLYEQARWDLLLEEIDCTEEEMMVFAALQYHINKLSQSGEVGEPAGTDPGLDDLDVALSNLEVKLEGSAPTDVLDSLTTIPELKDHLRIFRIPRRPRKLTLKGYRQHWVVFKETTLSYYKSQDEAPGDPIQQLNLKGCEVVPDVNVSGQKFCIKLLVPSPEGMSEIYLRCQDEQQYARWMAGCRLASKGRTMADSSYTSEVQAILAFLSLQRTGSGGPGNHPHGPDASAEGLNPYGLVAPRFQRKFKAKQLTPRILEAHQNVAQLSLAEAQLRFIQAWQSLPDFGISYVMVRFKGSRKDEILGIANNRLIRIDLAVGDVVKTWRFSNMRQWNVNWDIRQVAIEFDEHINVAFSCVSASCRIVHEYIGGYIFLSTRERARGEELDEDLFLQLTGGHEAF
inactive: [1] -0.026 | [2] 0.066 | [3] 0.053 | [4] -0.018 | [5] -0.019

GATA1 (UniProt P15976)
Sequence of UniProt P15976 (P15976 whole entry, looked up): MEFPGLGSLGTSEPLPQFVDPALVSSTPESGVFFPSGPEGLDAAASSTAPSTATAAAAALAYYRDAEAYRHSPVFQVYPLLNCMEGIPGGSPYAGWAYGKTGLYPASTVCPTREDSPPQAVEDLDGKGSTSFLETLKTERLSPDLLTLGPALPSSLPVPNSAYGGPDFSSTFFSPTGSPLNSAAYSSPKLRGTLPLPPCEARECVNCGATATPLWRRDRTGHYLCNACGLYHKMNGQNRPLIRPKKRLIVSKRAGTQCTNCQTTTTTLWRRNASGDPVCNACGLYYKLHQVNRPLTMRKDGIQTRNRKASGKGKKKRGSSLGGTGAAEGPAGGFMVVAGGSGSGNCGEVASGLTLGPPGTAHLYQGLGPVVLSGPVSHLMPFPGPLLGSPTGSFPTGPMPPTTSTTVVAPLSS
inactive: [1] 0.061 | [2] -0.014 | [3] 0.064 | [4] 0.117 | [5] 0.029

GTF3C4 (UniProt Q9UKN8)
Sequence of UniProt Q9UKN8 (Q9UKN8 whole entry, looked up): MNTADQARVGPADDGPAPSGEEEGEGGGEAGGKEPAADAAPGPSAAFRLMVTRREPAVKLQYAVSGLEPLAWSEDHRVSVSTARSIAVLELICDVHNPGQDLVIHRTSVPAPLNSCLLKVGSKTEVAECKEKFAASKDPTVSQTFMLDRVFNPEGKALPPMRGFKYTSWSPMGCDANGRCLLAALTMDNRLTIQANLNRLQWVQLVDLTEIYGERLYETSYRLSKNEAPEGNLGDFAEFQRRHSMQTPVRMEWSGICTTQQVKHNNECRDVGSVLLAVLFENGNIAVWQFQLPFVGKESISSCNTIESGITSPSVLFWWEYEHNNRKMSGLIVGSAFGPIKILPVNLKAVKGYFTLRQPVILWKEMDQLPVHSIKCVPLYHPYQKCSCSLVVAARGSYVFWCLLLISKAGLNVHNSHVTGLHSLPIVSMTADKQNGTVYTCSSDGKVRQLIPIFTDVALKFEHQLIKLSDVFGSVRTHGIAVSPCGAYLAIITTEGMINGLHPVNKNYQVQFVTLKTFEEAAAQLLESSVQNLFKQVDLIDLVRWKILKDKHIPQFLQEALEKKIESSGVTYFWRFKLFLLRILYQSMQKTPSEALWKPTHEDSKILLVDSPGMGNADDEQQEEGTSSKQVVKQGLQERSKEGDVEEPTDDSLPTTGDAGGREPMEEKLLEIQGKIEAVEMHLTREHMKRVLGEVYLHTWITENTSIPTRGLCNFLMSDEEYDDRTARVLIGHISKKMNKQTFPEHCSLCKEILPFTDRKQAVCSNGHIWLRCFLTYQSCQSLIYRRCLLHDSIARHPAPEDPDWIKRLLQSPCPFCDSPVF
inactive: [1] 0.027 | [2] 0.065 | [3] 0.143 | [4] 0.02 | [5] 0.025

HSD17B12 (UniProt Q53GQ0)
Sequence of UniProt Q53GQ0 (Q53GQ0 whole entry, looked up): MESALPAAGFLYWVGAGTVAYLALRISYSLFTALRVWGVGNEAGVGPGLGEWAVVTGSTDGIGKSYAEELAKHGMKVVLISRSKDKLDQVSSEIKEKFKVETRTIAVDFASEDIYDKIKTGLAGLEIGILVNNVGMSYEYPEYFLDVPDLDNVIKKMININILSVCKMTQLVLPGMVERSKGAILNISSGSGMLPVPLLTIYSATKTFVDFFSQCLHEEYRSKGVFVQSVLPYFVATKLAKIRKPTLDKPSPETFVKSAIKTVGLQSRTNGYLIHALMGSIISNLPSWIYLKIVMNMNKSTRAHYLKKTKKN
inactive: [1] 0.013 | [2] 0.061 | [3] 0.066 | [4] 0.042 | [5] -0.008

HIKESHI (UniProt Q53FT3)
Sequence of UniProt Q53FT3 (Q53FT3 whole entry, looked up): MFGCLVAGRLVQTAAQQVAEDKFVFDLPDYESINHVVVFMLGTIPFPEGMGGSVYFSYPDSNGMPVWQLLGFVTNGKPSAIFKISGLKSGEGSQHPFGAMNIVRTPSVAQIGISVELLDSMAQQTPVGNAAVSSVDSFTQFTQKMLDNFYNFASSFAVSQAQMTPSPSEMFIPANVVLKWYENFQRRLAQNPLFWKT
inactive: [1] 0.014 | [2] 0.12 | [3] 0.149 | [4] -0.091 | [5] -0.027

GTF2B (UniProt Q00403)
inactive: [1] -0.036 | [2] 0.007 | [3] 0.154 | [4] 0.017 | [5] -0.002

FUCA2 (UniProt Q9BTY2)
inactive: [1] 0.055 | [2] -0.004 | [3] 0.005 | [4] 0.034 | [5] 0.006

H2AFX (UniProt P16104)
inactive: [1] 0.103 | [2] -0.353 | [3] -0.374 | [4] -0.043 | [5] 0.206

GABPA (UniProt Q06546)
inactive: [1] -0.001 | [2] 0.005 | [3] 0.149 | [4] -0.01 | [5] -0.041

FMC1 (UniProt Q96HJ9)
Sequence of UniProt Q96HJ9 (Q96HJ9 whole entry, looked up): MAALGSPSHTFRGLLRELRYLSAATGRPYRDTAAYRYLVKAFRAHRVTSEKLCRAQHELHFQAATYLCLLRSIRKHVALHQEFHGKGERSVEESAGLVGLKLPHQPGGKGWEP
inactive: [1] 0.009 | [2] 0.06 | [3] 0.044 | [4] 0 | [5] -0.002

FNTB (UniProt P49356)
Sequence of UniProt P49356 (P49356 whole entry, looked up): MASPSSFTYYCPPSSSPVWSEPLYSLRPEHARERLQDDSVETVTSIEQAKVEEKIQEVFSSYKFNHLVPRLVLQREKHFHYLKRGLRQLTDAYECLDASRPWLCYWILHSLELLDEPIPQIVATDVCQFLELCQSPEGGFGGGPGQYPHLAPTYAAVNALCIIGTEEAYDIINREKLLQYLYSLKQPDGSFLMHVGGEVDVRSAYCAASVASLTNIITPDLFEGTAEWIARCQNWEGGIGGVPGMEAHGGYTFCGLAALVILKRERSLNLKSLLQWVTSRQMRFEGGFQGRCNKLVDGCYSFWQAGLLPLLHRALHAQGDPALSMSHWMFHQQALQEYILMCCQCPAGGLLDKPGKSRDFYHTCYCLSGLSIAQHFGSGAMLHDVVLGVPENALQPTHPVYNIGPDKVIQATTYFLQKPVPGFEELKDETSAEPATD
inactive: [1] -0.034 | [2] 0.401 | [3] -0.017 | [4] 0.269 | [5] -0.044

HHEX (UniProt Q03014)
Sequence of UniProt Q03014 (Q03014 whole entry, looked up): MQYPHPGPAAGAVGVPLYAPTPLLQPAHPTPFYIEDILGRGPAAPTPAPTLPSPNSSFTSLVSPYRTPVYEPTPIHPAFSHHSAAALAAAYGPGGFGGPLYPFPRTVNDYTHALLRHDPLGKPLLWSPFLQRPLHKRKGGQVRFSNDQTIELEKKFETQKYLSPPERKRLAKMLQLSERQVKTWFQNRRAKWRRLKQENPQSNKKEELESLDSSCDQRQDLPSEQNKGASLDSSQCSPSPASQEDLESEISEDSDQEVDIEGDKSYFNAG
inactive: [1] 0.054 | [2] 0.187 | [3] 0.469 | [4] 0.026 | [5] 0.516

HEXA (UniProt P06865)
Sequence of UniProt P06865 (P06865 whole entry, looked up): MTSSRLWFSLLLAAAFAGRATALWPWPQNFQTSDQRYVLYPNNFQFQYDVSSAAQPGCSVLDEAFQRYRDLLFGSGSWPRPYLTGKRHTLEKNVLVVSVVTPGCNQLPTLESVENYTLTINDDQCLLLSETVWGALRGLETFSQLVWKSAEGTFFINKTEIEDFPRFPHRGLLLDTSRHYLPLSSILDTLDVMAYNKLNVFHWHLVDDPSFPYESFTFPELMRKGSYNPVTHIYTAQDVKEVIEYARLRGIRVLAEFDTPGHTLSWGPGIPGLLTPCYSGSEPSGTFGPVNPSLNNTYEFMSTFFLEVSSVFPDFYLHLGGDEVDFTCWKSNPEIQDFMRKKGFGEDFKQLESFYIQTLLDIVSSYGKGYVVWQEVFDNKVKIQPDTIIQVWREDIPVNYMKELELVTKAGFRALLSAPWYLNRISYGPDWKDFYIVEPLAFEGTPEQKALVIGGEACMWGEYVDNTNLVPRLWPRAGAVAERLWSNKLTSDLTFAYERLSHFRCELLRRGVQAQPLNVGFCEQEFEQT
inactive: [1] 0.042 | [2] -0.004 | [3] 0.052 | [4] -0.018 | [5] 0.024

HIST2H2BF isoform 2 (UniProt Q5QNW6)
inactive: [1] 0.148 | [2] -0.273 | [3] -0.29 | [4] -0.082 | [5] 0.125

GPAT4 (UniProt Q86UL3)
inactive: [1] 0.023 | [2] 0.046 | [3] 0.013 | [4] -0.046 | [5] -0.015

GBF1 (UniProt Q92538)
inactive: [1] -0.078 | [2] 0.036 | [3] 0.072 | [4] -0.005 | [5] 0.003

GCSH (UniProt P23434)
Sequence of UniProt P23434 (P23434 whole entry, looked up): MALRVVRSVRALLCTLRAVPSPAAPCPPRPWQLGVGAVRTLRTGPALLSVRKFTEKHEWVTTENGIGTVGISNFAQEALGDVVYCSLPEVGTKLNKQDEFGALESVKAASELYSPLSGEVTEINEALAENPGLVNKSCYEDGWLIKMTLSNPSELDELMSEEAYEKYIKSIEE
inactive: [1] 0.029 | [2] -0.004 | [3] -0.043 | [4] 0 | [5] 0.043

GNL3 (UniProt Q9BVP2)
inactive: [1] 0.101 | [2] 0.112 | [3] 0.164 | [4] -0.131 | [5] -0.053

HIC2 (UniProt Q96JB3)
inactive: [1] 0.163 | [2] -0.053 | [3] -0.048 | [4] 0.205 | [5] 0.078
